Reference: the supplement of paper PMC10849652
The full data set covers some 7,900 targets. This sample favours those with a hit. About 0.6% of all pairs of compound and target were hits.

These targets were tested with Cc1nc(Nc2ncc(C(=O)Nc3c(C)cccc3Cl)s2)cc(N2CCN(CCO)CC2)n1 [dasatinib] (assay: log2 fold change, soluble protein after heating vs DMSO (PISA); higher = thermal stabilisation; K562 cells, 10 uM, 30 min; active = over 0.2 and 3.5 SD of the protein, either way, in both replicates (recomputed)).
Procedure, shortened: (§1)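 K562 cells at 2×10^6 cells/mL were treated with 10 μM compound for 30 min. Aliquots were heated for 3 min across 48°C-58°C, pooled, and extracted in PBS with 0.5% NP-40 at 4°C; soluble protein was the supernatant after 21,000xg for 90 min. Soluble protein was quantified by TMTpro 16plex LC-MS/MS with channel sums equalised, and reported as log2 fold change in thermal stability against DMSO controls, with values from duplicates.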

Chain of UniProt Q02790 (Q02790 whole entry, looked up): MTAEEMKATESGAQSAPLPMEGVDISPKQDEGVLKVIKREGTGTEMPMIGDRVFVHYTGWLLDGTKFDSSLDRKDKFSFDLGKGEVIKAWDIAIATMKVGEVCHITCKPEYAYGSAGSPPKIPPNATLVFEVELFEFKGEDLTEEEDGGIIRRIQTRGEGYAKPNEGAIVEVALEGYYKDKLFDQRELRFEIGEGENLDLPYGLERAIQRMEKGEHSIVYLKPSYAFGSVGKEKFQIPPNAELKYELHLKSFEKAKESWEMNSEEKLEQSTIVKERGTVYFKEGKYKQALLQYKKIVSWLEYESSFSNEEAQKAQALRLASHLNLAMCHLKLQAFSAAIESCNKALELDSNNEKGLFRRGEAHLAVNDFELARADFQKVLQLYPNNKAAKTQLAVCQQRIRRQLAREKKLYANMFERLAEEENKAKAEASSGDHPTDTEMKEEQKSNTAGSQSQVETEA
Chain of UniProt Q92664 (Q92664 whole entry, looked up): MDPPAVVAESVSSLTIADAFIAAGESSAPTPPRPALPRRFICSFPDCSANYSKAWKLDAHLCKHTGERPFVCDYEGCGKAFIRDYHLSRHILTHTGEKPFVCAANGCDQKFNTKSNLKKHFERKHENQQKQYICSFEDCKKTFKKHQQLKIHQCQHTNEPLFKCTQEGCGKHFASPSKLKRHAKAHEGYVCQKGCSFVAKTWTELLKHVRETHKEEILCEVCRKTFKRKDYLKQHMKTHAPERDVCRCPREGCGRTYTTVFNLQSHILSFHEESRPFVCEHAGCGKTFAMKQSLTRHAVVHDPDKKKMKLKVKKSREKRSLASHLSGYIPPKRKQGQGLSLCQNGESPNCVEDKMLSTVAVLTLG
Chain of UniProt Q9Y248 (Q9Y248 whole entry, looked up): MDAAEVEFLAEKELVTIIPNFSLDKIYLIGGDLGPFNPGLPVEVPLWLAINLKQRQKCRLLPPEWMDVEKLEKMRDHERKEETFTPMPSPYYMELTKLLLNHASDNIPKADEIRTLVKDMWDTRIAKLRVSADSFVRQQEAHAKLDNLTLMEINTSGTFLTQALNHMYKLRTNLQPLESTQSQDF
Chain of UniProt Q13907 (Q13907 whole entry, looked up): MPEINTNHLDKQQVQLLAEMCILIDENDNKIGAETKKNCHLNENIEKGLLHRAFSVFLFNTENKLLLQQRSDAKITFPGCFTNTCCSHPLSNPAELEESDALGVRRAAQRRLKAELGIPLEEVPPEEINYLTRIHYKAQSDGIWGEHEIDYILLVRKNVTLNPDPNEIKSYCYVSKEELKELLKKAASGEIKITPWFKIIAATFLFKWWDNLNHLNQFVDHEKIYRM
Chain of UniProt Q6Y7W6 (Q6Y7W6 whole entry, looked up): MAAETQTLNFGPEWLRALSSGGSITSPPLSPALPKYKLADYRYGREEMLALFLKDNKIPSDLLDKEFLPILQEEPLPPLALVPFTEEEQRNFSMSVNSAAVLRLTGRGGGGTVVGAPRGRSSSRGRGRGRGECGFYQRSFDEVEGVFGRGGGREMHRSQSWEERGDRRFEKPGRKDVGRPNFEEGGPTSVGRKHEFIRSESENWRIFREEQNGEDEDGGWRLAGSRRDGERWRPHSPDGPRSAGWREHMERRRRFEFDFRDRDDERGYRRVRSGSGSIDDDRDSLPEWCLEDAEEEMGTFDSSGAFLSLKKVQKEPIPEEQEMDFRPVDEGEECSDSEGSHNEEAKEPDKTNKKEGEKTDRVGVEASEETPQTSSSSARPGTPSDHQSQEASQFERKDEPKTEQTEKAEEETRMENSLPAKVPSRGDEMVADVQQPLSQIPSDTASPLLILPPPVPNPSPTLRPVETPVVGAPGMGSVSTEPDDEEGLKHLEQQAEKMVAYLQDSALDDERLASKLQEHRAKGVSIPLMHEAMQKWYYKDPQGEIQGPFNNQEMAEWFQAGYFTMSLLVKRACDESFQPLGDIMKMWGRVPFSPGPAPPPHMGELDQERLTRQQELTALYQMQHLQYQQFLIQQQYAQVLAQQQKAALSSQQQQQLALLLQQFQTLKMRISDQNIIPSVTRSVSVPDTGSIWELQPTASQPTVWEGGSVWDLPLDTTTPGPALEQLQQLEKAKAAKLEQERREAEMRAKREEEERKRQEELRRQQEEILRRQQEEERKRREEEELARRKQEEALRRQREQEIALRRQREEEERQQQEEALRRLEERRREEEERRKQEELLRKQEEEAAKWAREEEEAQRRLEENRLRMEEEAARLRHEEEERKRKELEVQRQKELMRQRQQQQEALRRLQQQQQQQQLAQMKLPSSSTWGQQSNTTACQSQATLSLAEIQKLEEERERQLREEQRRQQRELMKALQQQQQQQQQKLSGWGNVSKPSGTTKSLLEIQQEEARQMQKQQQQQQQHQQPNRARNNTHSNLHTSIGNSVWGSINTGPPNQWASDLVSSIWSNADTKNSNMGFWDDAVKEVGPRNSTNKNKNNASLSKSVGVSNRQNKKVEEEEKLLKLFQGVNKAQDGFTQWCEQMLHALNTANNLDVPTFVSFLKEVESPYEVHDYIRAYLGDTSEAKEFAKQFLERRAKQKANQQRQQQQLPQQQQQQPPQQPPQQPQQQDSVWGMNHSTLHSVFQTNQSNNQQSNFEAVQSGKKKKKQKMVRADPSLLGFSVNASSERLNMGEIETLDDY
Chain of UniProt Q53R41 (Q53R41 whole entry, looked up): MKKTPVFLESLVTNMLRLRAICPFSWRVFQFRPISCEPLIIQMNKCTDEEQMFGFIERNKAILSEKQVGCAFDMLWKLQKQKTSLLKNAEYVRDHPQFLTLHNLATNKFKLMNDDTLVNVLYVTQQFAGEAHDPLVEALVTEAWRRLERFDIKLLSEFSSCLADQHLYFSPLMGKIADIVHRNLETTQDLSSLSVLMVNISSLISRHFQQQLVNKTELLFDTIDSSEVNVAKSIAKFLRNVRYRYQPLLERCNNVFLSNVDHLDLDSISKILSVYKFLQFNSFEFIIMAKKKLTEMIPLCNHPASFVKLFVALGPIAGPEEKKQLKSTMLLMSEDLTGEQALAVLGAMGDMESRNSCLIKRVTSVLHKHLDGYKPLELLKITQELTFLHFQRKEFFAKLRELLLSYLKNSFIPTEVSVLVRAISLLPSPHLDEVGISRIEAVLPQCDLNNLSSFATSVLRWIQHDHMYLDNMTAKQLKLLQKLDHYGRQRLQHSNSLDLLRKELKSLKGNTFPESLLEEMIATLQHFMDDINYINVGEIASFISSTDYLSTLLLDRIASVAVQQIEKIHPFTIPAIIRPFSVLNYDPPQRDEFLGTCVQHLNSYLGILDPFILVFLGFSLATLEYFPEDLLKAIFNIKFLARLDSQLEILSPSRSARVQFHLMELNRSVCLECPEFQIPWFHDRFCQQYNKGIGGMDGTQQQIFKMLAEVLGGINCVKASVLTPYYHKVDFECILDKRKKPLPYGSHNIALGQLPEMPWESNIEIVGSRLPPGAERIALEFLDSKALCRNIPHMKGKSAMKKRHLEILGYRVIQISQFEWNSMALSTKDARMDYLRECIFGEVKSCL
Chain of UniProt P07686 (P07686 whole entry, looked up): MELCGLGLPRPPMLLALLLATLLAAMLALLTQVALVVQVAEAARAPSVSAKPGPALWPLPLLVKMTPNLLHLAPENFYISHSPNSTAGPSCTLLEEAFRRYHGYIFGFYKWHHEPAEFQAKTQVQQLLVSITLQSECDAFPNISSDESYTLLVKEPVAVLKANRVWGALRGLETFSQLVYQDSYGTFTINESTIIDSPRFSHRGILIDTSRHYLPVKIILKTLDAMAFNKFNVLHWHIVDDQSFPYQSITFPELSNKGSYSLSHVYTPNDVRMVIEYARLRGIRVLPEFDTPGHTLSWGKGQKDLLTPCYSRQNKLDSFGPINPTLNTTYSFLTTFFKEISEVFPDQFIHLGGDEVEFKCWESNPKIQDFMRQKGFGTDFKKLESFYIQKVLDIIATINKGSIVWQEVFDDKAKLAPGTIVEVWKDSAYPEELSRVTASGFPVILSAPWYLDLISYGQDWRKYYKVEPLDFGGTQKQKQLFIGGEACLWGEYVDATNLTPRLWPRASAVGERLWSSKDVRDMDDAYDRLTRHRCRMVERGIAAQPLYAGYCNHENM
Chain of UniProt P21695 (P21695 whole entry, looked up): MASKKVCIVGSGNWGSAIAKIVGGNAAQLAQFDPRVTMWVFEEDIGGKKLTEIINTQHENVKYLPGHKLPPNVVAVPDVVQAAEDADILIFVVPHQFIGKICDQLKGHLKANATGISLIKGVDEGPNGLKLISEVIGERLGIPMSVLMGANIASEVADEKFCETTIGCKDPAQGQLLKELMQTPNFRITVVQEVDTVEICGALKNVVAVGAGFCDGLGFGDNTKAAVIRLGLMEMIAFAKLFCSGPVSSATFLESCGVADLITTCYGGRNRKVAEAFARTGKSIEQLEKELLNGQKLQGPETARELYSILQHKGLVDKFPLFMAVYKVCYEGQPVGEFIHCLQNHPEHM
Chain of UniProt O76003 (O76003 whole entry, looked up): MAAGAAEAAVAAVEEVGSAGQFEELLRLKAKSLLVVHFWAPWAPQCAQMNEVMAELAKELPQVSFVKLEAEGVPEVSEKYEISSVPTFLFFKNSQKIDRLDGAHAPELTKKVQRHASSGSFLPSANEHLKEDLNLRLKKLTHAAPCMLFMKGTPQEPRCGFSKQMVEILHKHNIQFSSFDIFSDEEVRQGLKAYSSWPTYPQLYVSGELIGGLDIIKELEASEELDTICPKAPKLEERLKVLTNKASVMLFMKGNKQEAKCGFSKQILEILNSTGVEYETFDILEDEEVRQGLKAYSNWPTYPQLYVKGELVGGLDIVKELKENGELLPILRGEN
Chain of UniProt P09211 (P09211 whole entry, looked up): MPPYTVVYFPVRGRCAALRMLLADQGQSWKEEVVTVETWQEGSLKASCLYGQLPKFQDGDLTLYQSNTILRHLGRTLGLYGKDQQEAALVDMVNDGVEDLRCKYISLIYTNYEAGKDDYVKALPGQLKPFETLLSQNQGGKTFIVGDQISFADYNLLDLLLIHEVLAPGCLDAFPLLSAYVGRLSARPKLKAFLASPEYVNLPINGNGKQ
Chain of UniProt P60520 (P60520 whole entry, looked up): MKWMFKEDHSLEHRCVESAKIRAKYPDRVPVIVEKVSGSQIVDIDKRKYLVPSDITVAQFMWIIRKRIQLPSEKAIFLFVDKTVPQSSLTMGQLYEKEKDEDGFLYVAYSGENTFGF

log2 fold change, inactive:
GABPA (UniProt Q06546) -0.12, FRA10AC1 isoform 3 (UniProt Q70Z53) -0.051, GINS2 (UniProt Q9Y248) -0.265, GNAS (UniProt Q5JWF2) 0.064, GYS1 (UniProt P13807) 0.172, HEXB (UniProt P07686) 0.039, HDAC1 (UniProt Q13547) -0.091, FKBP4 (UniProt Q02790) -0.114, GATD1 (UniProt Q8NB37) -0.011, GSTT1 (UniProt P30711) 0.143, HDAC10 (UniProt Q969S8) -0.027, GPD1 (UniProt P21695) 0.061, HDAC2 (UniProt Q92769) 0.007, FKBP3 (UniProt Q00688) -0.003, HDAC7 isoform 5 (UniProt Q8WUI4) -0.134, FBXO9 (UniProt Q9UK97) -0.056, GOPC (UniProt Q9HD26) -0.081, GNL3 (UniProt Q9BVP2) -0.031, GIGYF2 (UniProt Q6Y7W6) -0.22, GSTP1 (UniProt P09211) -0.014, GNL1 (UniProt P36915) -0.084, GTF3A (UniProt Q92664) -0.137, GEMIN2 (UniProt O14893) 0.049, FUT8 (UniProt Q9BYC5) 0.031, GLCCI1 (UniProt Q86VQ1) -0.066, FAT1 (UniProt Q14517) 0.046, GLRX3 (UniProt O76003) -0.054, IFRD1 (UniProt O00458) 0.071, IDI1 isoform 2 (UniProt Q13907) 0.002, HEATR3 (UniProt Q7Z4Q2) -0.073, GABARAPL2 (UniProt P60520) -0.014, GTPBP6 (UniProt O43824) 0.028, GCLM (UniProt P48507) -0.095, GTF2A2 (UniProt P52657) 0.047, FASTKD1 (UniProt Q53R41) -0.168

The targets below were run with Cc1ncc(-c2ccnc(Nc3ccc(S(C)(=O)=O)cc3)n2)n1C(C)C in the same assay as above.
Procedure, shortened: as §1

log2 fold change, inactive:
GABPA (UniProt Q06546) -0.026, FRA10AC1 isoform 3 (UniProt Q70Z53) 0.085, GINS2 (UniProt Q9Y248) 0.03, GNAS (UniProt Q5JWF2) 0.005, GYS1 (UniProt P13807) -0.036, HEXB (UniProt P07686) -0.024, HDAC1 (UniProt Q13547) -0.055, FKBP4 (UniProt Q02790) 0.024, GATD1 (UniProt Q8NB37) 0.119, GSTT1 (UniProt P30711) -0.033, HDAC10 (UniProt Q969S8) -0.08, GPD1 (UniProt P21695) -0.017, HDAC2 (UniProt Q92769) -0.002, FKBP3 (UniProt Q00688) 0.029, HDAC7 isoform 5 (UniProt Q8WUI4) -0.161, FBXO9 (UniProt Q9UK97) -0.113, GOPC (UniProt Q9HD26) 0.021, GNL3 (UniProt Q9BVP2) 0.056, GIGYF2 (UniProt Q6Y7W6) -0.023, GSTP1 (UniProt P09211) 0.007, GNL1 (UniProt P36915) 0.054, GTF3A (UniProt Q92664) -0.031, GEMIN2 (UniProt O14893) -0.027, FUT8 (UniProt Q9BYC5) 0.054, GLCCI1 (UniProt Q86VQ1) -0.094, FAT1 (UniProt Q14517) -0.064, GLRX3 (UniProt O76003) 0.015, IFRD1 (UniProt O00458) 0.202, IDI1 isoform 2 (UniProt Q13907) -0.01, HEATR3 (UniProt Q7Z4Q2) -0.073, GABARAPL2 (UniProt P60520) -0.004, GTPBP6 (UniProt O43824) -0.042, GCLM (UniProt P48507) 0.019, GTF2A2 (UniProt P52657) -0.021, FASTKD1 (UniProt Q53R41) -0.053
